For assay [1], the target named is Cell division control protein 42 homolog (Homo sapiens) (UniProt P60953). The assay can be described thus: activated mutant Cdc42 GTP-binding inhibitors, dose response, biochemical, multiplex bead flow cytometry, Bodipy-FL-GTP (AID 1333;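 active means fitted half-maximal concentration within the tested dose range, moderate curve steepness, a statistically real signal drop, and little compound fluorescence or tag-binding interference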). A general note: A flow cytometer gives signals particle by particle.
Sequence of Cell division control protein 42 homolog (Homo sapiens) (P60953 whole entry, looked up): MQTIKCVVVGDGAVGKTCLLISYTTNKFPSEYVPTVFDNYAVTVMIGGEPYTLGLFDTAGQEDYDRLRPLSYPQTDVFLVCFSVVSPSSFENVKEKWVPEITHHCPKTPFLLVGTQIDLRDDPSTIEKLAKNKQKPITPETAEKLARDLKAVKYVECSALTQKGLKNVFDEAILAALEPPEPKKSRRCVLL
The target is the same in assay [2]. In words: wildtype Cdc42 GTP-binding inhibitors, dose response, biochemical, multiplex bead flow cytometry, Bodipy-FL-GTP (AID 1334;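 active means fitted half-maximal concentration within the tested range, moderate curve steepness, significant signal drop, and little compound fluorescence or bead-linkage interference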). Particulars: bead-based flow cytometry, Bodipy-FL-GTP binding to GST-Cdc42; at 100 µM (top of the series) unless noted.
The target in assay [3] is GTPase HRas (Homo sapiens) (UniProt P01112). In words: inhibitors of GTP binding to wildtype Ras, dose response, biochemical, multiplex bead flow cytometry (AID 1335;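 active means fitted half-maximal concentration within 10 nM to 100 µM, steepness 0.5 to 2, significant signal drop, low assay interference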). Particulars: bead-based flow cytometry, Bodipy-GTP binding to GST-Ras; at 100 µM (top of the series) unless noted.
Sequence of GTPase HRas (Homo sapiens) (P01112 whole entry, looked up): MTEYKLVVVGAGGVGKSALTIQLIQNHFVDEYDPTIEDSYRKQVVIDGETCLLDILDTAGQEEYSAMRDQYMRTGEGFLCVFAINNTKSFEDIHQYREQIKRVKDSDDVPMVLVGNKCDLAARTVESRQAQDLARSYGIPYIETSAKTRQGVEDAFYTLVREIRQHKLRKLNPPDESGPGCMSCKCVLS
For assay [4], the system named is Ras-related protein Rab-7a (dog), GTP binding. In words: Rab7 GTP binding inhibitors, potency, dose response, biochemical, wildtype, multiplex bead flow cytometry (AID 1336; call rule not given here).
Assay [5] addresses Ras-related C3 botulinum toxin substrate 1 (Homo sapiens) (UniProt P63000). In words: wildtype Rac1 GTP binding inhibitors, dose response, biochemical, multiplex bead flow cytometry (AID 1340). The settings on record: GST-Rac1 beads, Bodipy-FL-GTP binding; at 100 µM (top of the series) unless noted.
For assay [6], the target named is GTPase HRas (Homo sapiens) (UniProt P01112). The assay can be described thus: activated Ras mutant GTP binding inhibitors, dose response, biochemical, multiplex bead flow cytometry (AID 1341;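 active means dose-response curve with midpoint inside the tested range, moderate steepness, significant amplitude and little compound fluorescence or bead-attachment interference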;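 further: GST-tagged constitutively activated Ras mutant immobilized on beads and multiplexed with other GTPases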).

For part of these data: Potency and affinity values are given separately. The source made the active and inactive calls.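 How the source made its calls, unless noted: active means dose curve with midpoint inside tested range, moderate steepness, plateau gap beyond fit error, low compound glow and bead-link interference; inactive means the rest.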

Consider `Cc1cc(/C=C2\SC(=S)N(Cc3ccco3)C2=O)c(C)n1-c1cccnc1`, for which the result in assay [1], in assay [4] and in assay [6] was inactive. Further, the fluorescence, percent of control (lower = inhibition) in assay [2] amounted to 137%. The GTP binding, percent of control in assay [3] is 95.2%. The same molecule came in with a GTP binding signal, raw median fluorescence (lower = inhibition) (MCF (arbitrary fluorescence units)) in assay [5] of 209.
Regarding `CCOC(=O)c1c(CSc2ccccc2)n(C)c2cc(Br)c(OCC(O)CNC(CO)(CO)CO)cc12` (stereo not given), the outcome in assay [1], in assay [4] and in assay [6] was inactive. Besides, the fluorescence, percent of control (lower = inhibition) in assay [2] was 94.1%. The molecule also displayed a GTP binding, percent of control in assay [3] of 147%. Also, in assay [5], the GTP binding signal, raw median fluorescence (lower = inhibition) (MCF (arbitrary fluorescence units)) was found to be 320.
Consider `COc1ccc(C(=O)Nc2nc3ccccc3[nH]2)cc1S(=O)(=O)N1CCOCC1`, for which the outcome in assay [1], in assay [4] and in assay [6] was inactive. Further, the fluorescence, percent of control (lower = inhibition) in assay [2] was 32.9%. This molecule also gave a GTP binding, percent of control in assay [3] of 73.9%. For the same molecule, the GTP binding signal, raw median fluorescence (lower = inhibition) (MCF (arbitrary fluorescence units)) in assay [5] was found to be 197.
`CC1CCCN(c2ccc3nc4ccccc4c(=O)n3n2)C1` (stereo not given): the result in assay [1], in assay [4] and in assay [6] was inactive. In addition, the fluorescence, percent of control (lower = inhibition) in assay [2] was found to be 33.3%. Moreover, the GTP binding, percent of control in assay [3] came to 74.6%. The same molecule displayed a GTP binding signal, raw median fluorescence (lower = inhibition) (MCF (arbitrary fluorescence units)) in assay [5] of 179.
For the molecule `CN(C)c1ccc(/C=C2\SC(=S)N(Nc3ncc(C(F)(F)F)cc3Cl)C2=O)cc1`, the result in assay [1], in assay [4] and in assay [6] was inactive. Also, in assay [2], the fluorescence, percent of control (lower = inhibition) amounted to 139%. This molecule returned a GTP binding, percent of control in assay [3] of 236%. In addition, the GTP binding signal, raw median fluorescence (lower = inhibition) (MCF (arbitrary fluorescence units)) in assay [5] was 230.
Turning to `O=C(O)c1cc(N2N=C(C(F)(F)F)/C(=C/C=C/c3ccco3)C2=O)ccc1Cl`, the molecule was called inactive in assay [1], in assay [4] and in assay [6]. Moreover, the fluorescence, percent of control (lower = inhibition) in assay [2] is 22.4%. For the same molecule, in assay [3], the GTP binding, percent of control is 69.8%. In assay [5], this molecule yielded a GTP binding signal, raw median fluorescence (lower = inhibition) (MCF (arbitrary fluorescence units)) of 174.
For `Cc1ccc(N2C(=O)c3ccccc3C2Nc2cccnc2)nc1` (stereo not given), the result in assay [1], in assay [4] and in assay [6] was inactive. In addition, in assay [2], the fluorescence, percent of control (lower = inhibition) was determined as 37%. The molecule further displayed a GTP binding, percent of control in assay [3] of 84.5%. Further, the GTP binding signal, raw median fluorescence (lower = inhibition) (MCF (arbitrary fluorescence units)) in assay [5] worked out at 272.
Consider `Cc1nc(NC(=O)/C=C/c2ccc(Cl)cc2Cl)sc1C(=O)N(C)C`, for which the molecule was called inactive in assay [1], in assay [4] and in assay [6]. Besides, the fluorescence, percent of control (lower = inhibition) in assay [2] came out at 45%. The molecule further had a GTP binding, percent of control in assay [3] of 61.1%. For the same molecule, the GTP binding signal, raw median fluorescence (lower = inhibition) (MCF (arbitrary fluorescence units)) in assay [5] amounted to 182.
As for `Cn1nc(C(=O)Nc2cccnc2)c2ccccc2c1=O`, the call in assay [1], in assay [4] and in assay [6] was inactive. Moreover, the fluorescence, percent of control (lower = inhibition) in assay [2] amounted to 49%. This molecule registered a GTP binding, percent of control in assay [3] of 111%. The molecule also came in with a GTP binding signal, raw median fluorescence (lower = inhibition) (MCF (arbitrary fluorescence units)) in assay [5] of 135.
`O=S(=O)(Nc1cc(Sc2ncn[nH]2)c(O)c2ccccc12)c1ccccc1`: the molecule was classed as inactive in assay [1], in assay [4] and in assay [6]. Moreover, the fluorescence, percent of control (lower = inhibition) in assay [2] was determined as 31.4%. The same molecule showed a GTP binding, percent of control in assay [3] of 71.9%. The molecule further returned a GTP binding signal, raw median fluorescence (lower = inhibition) (MCF (arbitrary fluorescence units)) in assay [5] of 155.
As for `COc1cccc(OCc2ccccc2Br)c1C(=O)O`, the result in assay [1], in assay [4] and in assay [6] was inactive. In assay [2], the fluorescence, percent of control (lower = inhibition) stood at 51.9%. Also, in assay [3], the GTP binding, percent of control came out at 206%. The molecule also gave a GTP binding signal, raw median fluorescence (lower = inhibition) (MCF (arbitrary fluorescence units)) in assay [5] of 46.4.
In the case of `O=C(O)C1CCCN1C(=O)OCc1ccccc1` (stereo not given), the molecule was called inactive in assay [1], in assay [4] and in assay [6]. Moreover, the fluorescence, percent of control (lower = inhibition) in assay [2] came out at 108%. In assay [3], this molecule returned a GTP binding, percent of control of 188%. Also, the GTP binding signal, raw median fluorescence (lower = inhibition) (MCF (arbitrary fluorescence units)) in assay [5] amounted to 235.
In the case of `Cc1ccc(O)c(N=Cc2cc(Cc3ccccc3)cc([N+](=O)[O-])c2O)c1`, the call in assay [1], in assay [4] and in assay [6] was inactive. The fluorescence, percent of control (lower = inhibition) in assay [2] was 30.7%. In assay [3], this molecule returned a GTP binding, percent of control of 72.6%. This molecule had a GTP binding signal, raw median fluorescence (lower = inhibition) (MCF (arbitrary fluorescence units)) in assay [5] of 111.
`Fc1cccc(CSc2ccc3nnc(-c4cccnc4)n3n2)c1`: the molecule was called inactive in assay [1], in assay [4] and in assay [6]. The fluorescence, percent of control (lower = inhibition) in assay [2] amounted to 33.8%. This molecule also displayed a GTP binding, percent of control in assay [3] of 73.3%. In assay [5], the GTP binding signal, raw median fluorescence (lower = inhibition) (MCF (arbitrary fluorescence units)) was determined as 183.
Regarding `Cc1ccc(C2=NN(CCC(=O)NCc3ccc4c(c3)OCO4)C(=O)CC2)cc1`, the outcome in assay [1], in assay [4] and in assay [6] was inactive. Moreover, the fluorescence, percent of control (lower = inhibition) in assay [2] was found to be 51.3%. The molecule further yielded a GTP binding, percent of control in assay [3] of 60.2%. The molecule also yielded a GTP binding signal, raw median fluorescence (lower = inhibition) (MCF (arbitrary fluorescence units)) in assay [5] of 207.
